Test results published in PubChem BioAssay AID504321 (NMMLSC, 2011).
Unmarked numbers belong to inactive results. Activity calls are given as the source filed them.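 How the source made its calls: active means GFP response vs DMSO above 150% with enough events counted; inconclusive means fewer than 70 events counted for a yeast strain; inactive means the rest.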

assay: MEP2-GFP expression modulation in yeast, confirmation, flow cytometry, third cherry pick, S. cerevisiae (AID 504321);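 further: median per-cell GFP fluorescence by flow cytometry across all yeast cells; ratio of sample to DMSO median GFP so 100% equals the DMSO level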; details: S. cerevisiae MEP2-GFP strain, 3 h, at 10 µM, hits give high values

| SMILES | GFP response vs DMSO |
| --- | --- |
| Cc1ccc2c(Cl)cc(Cl)c(O)c2n1 | 168% (active) |
| CCc1c(C)nc2c(OC)cccc2c1Cl | 110% |
| COc1cccc(OCc2cc(C(=O)N3CCN(C)C(c4ccccc4)C3)no2)c1 (centres undefined) | 108% |
| Nc1c(C(=O)O)ccc2c1C(=O)c1ccccc1C2=O | 127% |
| Cc1cccc(Nc2cc(=O)[nH]c(=O)[nH]2)c1C | 114% |
| Nc1nc(NCCOCCO)nc(Nc2cccc(F)c2)c1[N+](=O)[O-] | 108% |
| O=c1cc(C(F)(F)F)[nH]c2c(OC(F)(F)F)cccc12 | 114% |
| Cn1cccc1C(=O)Nc1nc(-c2ccccn2)cs1 | 101% |
| COc1ccc(OC)c2c(C)cc(C)nc12 | 108% |
| C/C(=C\C(=O)c1ccccc1)Nc1cccc(O)c1 | 110% |
| CS(=O)(=O)c1nc(-c2ccc(F)cc2)cc(C(F)(F)F)n1 | 133% |
| CC(=O)C(CC(=O)N1CCCC1)C(=O)Nc1ccc(Cl)cc1 (centres undefined) | 105% |
| O=C(N/N=C/c1ccccc1F)c1cccc2ccccc12 | 108% |
| COc1cccc2c(O)cc(=O)n(C)c12 | 108% |
| Cc1nc2c(O)cccc2cc1CO | 103% |
| COCCCNc1nc(N)c([N+](=O)[O-])c(Nc2ccccc2OC)n1 | 110% |
| CC(=O)Nn1cnc2c(c1=O)C1(CCCC1)Cc1ccccc1-2 | 105% |
| O=C(Nc1ccccc1)ON=C1c2ccccc2-c2ccccc21 | 99% |
| COc1cc(=O)n(C)c2c(O)cccc12 | 110% |
